Several values for one entry are separate records, joined by “and”; a condition that tells them apart may be missing. Equal entries are not always repeated. The panel holds about 83,000 compounds, 20% with a hit somewhere; the sample as a whole holds those more often.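 96-well plates, one dose, 48 hours. Percent growth reported; active if below 10.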 Activity calls are given as the source filed them.
system: MCF7 breast; test: NCI-60 one-dose screen, 48 h (100 = growth as untreated, 0 = no growth, -100 = all killed); details: 10 µM unless noted

| Structure (SMILES) | growth |
| --- | --- |
| Cc1cc(O)c2c(c1)C(=O)C(c1c(C)cc3c(c1O)C(=O)C1OC1C3=O)=CC2=O (stereo not drawn) | -64.5% [100 µM] (active) and -90% [100 µM] (active) |
| On1c(-c2ccccc2)nc2ccccc2c1=S | 6.65% [100 µM] (active) and -68.9% [100 µM] (active) |
| O=C(O)CCCOc1cc(-c2ccccc2F)nc2cc3c(cc12)OCO3 | 9.31% [100 µM] (active) and -50% [100 µM] (active) |
| CCOC(=O)C1C(C(C)C)C2(C#N)C(=N)OC1(C)C2(C#N)C#N (stereo not drawn) | 2.36% [100 µM] (active) and -41% [100 µM] (active) |
| S=C1NC2=C(COc3ccccc32)C(c2ccc(Cl)cc2)N1 (stereo not drawn) | -4.81% [100 µM] (active) and -100% [100 µM] (active) |
| Cc1c2c(c(C)c3c[n+](C)ccc13)Oc1ccccc1O2 | -33.4% [100 µM] (active) and -100% [100 µM] (active) |
| C=C(C)C1CC2(C)C(C)CC(O)CC2C(OC(=O)C=C(C)C)C1O (stereo not drawn) | 5.38% [100 µM] (active) and 25.4% [100 µM] (inactive) |
| Fc1cccc(F)c1C1SCc2nc3cc4ccccc4cc3n21 (stereo not drawn) | -28.9% [100 µM] (active) and -2.13% [100 µM] (active) |
| CCOc1cc2c(cc1O)/C(=N\OC)C[C@@H]1[C@@H]2CC[C@]2(C)[C@@H](O)CC[C@@H]12 | 0.562% [100 µM] (active) and -100% [100 µM] (active) |
| COC(=O)[C@]1(C)CCC[C@@]2(C)[C@@H]3C[C@@H]4[C@H]5C[C@@]3(CC[C@@H]21)C[C@@]45C | -81% [100 µM] (active) and -80% [100 µM] (active) |
| C=c1c2ccccc2oc2nc3[nH]c(N)c(C#N)c(N)c3c(=N)c12 | 25.6% [100 µM] (inactive) and 0.562% [100 µM] (active) |
| Cc1ccc(NC(=S)C#N)cc1Cl | -25.7% [100 µM] (active) and -100% [100 µM] (active) |
| CCOC(=O)COc1cc(-c2ccccc2F)nc2cc3c(cc12)OCO3 | 42.6% [100 µM] (inactive) and 19.5% [100 µM] (inactive) |
| CC1(C)CCC[C@]2(C)[C@@H](C=O)C(C=O)=CC[C@@H]12 | -13.9% [100 µM] (active) and -1.67% [100 µM] (active) |
| CC(C)(C)N/N=C(/Cc1nc2c3c(ccc2[nH]c1=O)C(=O)c1ccccc1C3=O)C(=O)NC1=C(Cl)C(=O)c2ccccc2C1=O | 6.76% [100 µM] (active) and -75.9% [100 µM] (active) |
| O=C(CCc1ccccc1)ON1C(=S)NC(c2ccccc2)(c2ccccc2)C1=S | -45.8% [100 µM] (active) and 5.76% [100 µM] (active) |
| CC1=C(C2=C(C)C(=O)C(=O)c3cc(C)ccc32)c2ccc(C)cc2C(=O)C1=O | -55.4% [100 µM] (active) and -100% [100 µM] (active) |
| C=C(CO)C(=O)OC1CC(=C)C2CC(O)C(C)C2C2OC(=O)C(=C)C12 (stereo not drawn) | 73.2% [100 µM] (inactive) and -86.7% [100 µM] (active) |
| COc1ccc2nc3c4c(nccc4c2c1)-c1ncccc1C3=O | -82% [50 µM] (active) and -100% [50 µM] (active) |

| Structure (SMILES) | growth |
| --- | --- |
| CC1OC(OC2C(OC3CCC4(C)C(CCC5(C)C4CC=C4C6CC(C)(C)CCC6(C(=O)O)CCC45C)C3(C)CO)OCC(O)C2O)C(O)C(O)C1O (stereo not drawn) | -88% [100 µM] (active) and -90.5% [100 µM] (active) |
| CN1CCc2cc3c(c4c2C1C(O)c1ccccc1-4)OCO3 (stereo not drawn) | -24.6% [100 µM] (active) and -58.3% [100 µM] (active) |
| C=C1C(=O)C2=CC1CCC(=O)C1(C)CCC(OC(C)=O)C(C)(C)C1CC2O (stereo not drawn) | -80.9% [100 µM] (active) and -63.1% [100 µM] (active) |
| COc1ccc2c(c1)C(OC)C1c3c(cc4c(c3-2)OCO4)CCN1C (stereo not drawn) | -76.9% [100 µM] (active) and -70% [100 µM] (active) |
| CC1(C)CCC2(C(=O)O)C(O)CC3(C)C(=CCC4C5(C)CCC(OC6OCC(O)C(O)C6OC6OCC(O)C(O)C6OC6OCC(O)C(OC7OC(CO)C(O)C(O)C7O)C6O)C(C)(C)C5CCC43C)C2C1 (stereo not drawn) | 76.4% [100 µM] (inactive) and 25.5% [100 µM] (inactive) |
| Cn1c(COC(=O)NC2CCCCC2)c(COC(=O)NC2CCCCC2)c2ccc3cc(Cl)c(Cl)cc3c21 | -78.6% [100 µM] (active) |
| COc1c(/C=C/C=O)cc2c(c1OC)OCO2 | -30% [100 µM] (active) and -83.3% [100 µM] (active) |
| CC1(C=O)CCC23COC4(CCC5C6(C)CCC(OC7OCC(OC8OC(CO)C(O)C(OC9OC(CO)C(O)C(O)C9O)C8OC8OCC(O)C(O)C8O)C(O)C7OC7OC(CO)C(O)C(O)C7O)C(C)(C)C6CCC5(C)C4(C)CC2O)C3C1 (stereo not drawn) | -68.6% [100 µM] (active) and -39.6% [100 µM] (active) |
| N=C1C(=N)c2ccccc2-c2ccccc21 | 30.7% [100 µM] (inactive) and 0.817% [100 µM] (active) |
| CC1=CC[C@@H]2[C@@H](CC[C@@]2(C)O)C(C)(C)[C@H]1CC[C@@H]1[C@@]2(C)CCC(=O)C(C)(C)O[C@@H]2CC[C@]1(C)O | -36.8% [100 µM] (active) and -100% [100 µM] (active) |
| O=Cc1ccc(-c2ccc(-c3ccc(CO)s3)o2)s1 | -23.2% [100 µM] (active) and -100% [100 µM] (active) |
| C=C1C(=O)OC2CC1C(OC(=O)/C=C/c1ccccc1)C/C(C)=C/CC/C(C)=C/CCC2(C)O (stereo not drawn) | -76% [100 µM] (active) and -30% [100 µM] (active) |
| COc1ccc2c(c1)C(N)=C(c1ccccc1)C2=O | 57.4% [100 µM] (inactive) and 16.6% [100 µM] (inactive) |
| C=C1C(=O)OC2CC3(C)CCCC(C)C3=CC12 (stereo not drawn) | -91.8% [100 µM] (active) and -84.5% [100 µM] (active) |
| CC1=C(Cl)C[C@@H](/C(C)=C\Cl)O[C@@]1(O)C(Br)Br | 19.3% [100 µM] (inactive) and -76.7% [100 µM] (active) |
| C[C@@H]1CCC([C@@H](C)[C@H]2CC[C@H]3[C@@H]4CC[C@H]5C[C@@H](O)CC[C@]5(C)[C@H]4CC[C@]23C)=NC1 | 8.1% [100 µM] (active) and -46.7% [100 µM] (active) |
| O=C(/C=C/c1ccccc1)CCC1C(=O)c2ccccc2C1=O | 48% [100 µM] (inactive) and 57.5% [100 µM] (inactive) |
| CC1=CC[C@@H]2[C@@H](CC[C@@]2(C)O)C(C)(C)[C@H]1CC[C@@H]1[C@@]2(C)CC[C@@H](O)C(C)(C)O[C@@H]2CC[C@]1(C)O | -12.8% [100 µM] (active) and -70.8% [100 µM] (active) |
| CCOc1ccc(NC(=O)/C(=N\N)C(C(=O)OC)c2nc3ccc(Cl)cc3[nH]c2=O)cc1 (stereo not drawn) | 73% [100 µM] (inactive) and 60.5% [100 µM] (inactive) |

From PubChem BioAssay (NCI)
